A selection: hits, their analogues and other compounds. The true share with any hit is near 2.2%.
aSyn 5UTR inh = 5' untranslated region of α-synuclein, MLPCN primary screen; alpha-synuclein 5'UTR reporter, inhibitor activity; inhibition, % (tested at 7.5 µM); 300,000 tested, 0.82% active; AID 1813; in the data active means inhibition above about 60%;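 further: H4 neuroglioblastoma cells stably carrying SNCA 5'UTR luciferase fusion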
Ba/F3 V617F tox = reduce viability of Ba/F3 cells dependent on JAK2V617F; inhibition, % at 5.6 µM; Ba/F3 EpoR-JAK2V617F viability, ATP luminescence; AID 1446; 220,000 tested, 1.1% active;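 active means inhibition above the campaign mean plus 3 SD over all tested compounds, cut at about 24% in these data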;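 further: cytokine-independent growth of Ba/F3 cells driven by EpoR plus mutant JAK2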
BaF3 tox = parental Ba/F3 viability inhibition as JAK2V617F counter-screen; inhibition, % at 5.6 µM; 220,000 tested, 1.1% active; AID 1486; CellTiter-Glo ATP luminescence;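 active means inhibition above a per-campaign cutoff, the mean inhibition of all tested compounds plus 3 SD, cut at about 27% in these data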
APP 5UTR inh = APP translation inhibition; inhibition, % at 2 µM; 190,000 tested, 0.82% active; SH-SY5Y APP 5'UTR-luciferase reporter, luminescence; AID 1285;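 active means inhibition above a set limit, derived from the sample mean plus 3 SD, cut at about 45% in these data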
IEC-6 tox = counter-screen for KLF5 inhibitors: cytotoxicity in IEC-6 cells; inhibition, % at 5 µM; 290,000 tested, 0.78% active; IEC-6 cytotoxicity, luminescence viability
KLF5 inh = suppresses KLF5 promoter-driven expression; DLD-1 KLF5 promoter-luciferase reporter, luminescence; inhibition, % at 5 µM; 290,000 tested, 0.23% active;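 active means inhibition above a per-plate limit of that plate's mean compound inhibition plus 3 SD, cut at about 60% in these data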;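 further: higher means less KLF5 promoter-driven luciferase light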
IEC-6 cytotox cf = confirmation of cytotoxic compounds in rat IEC-6 intestinal epithelial cells; shares compounds with IEC-6 tox; IEC-6 rat intestinal epithelial viability, luminescence; inhibition, % at 5 µM; 1,900 tested, 63% active; AID 1907
Of the large screens only hits and unclear results are named; the others gave an inactive call (follow-up assays come after a bar, where shown). Unless noted, no stated cut-off is given here; in the data, active means inhibition above about 22%; inactive means the rest.

COc1cc(/C=N/Nc2snc(SC)c2C#N)cc(OC)c1OC	IEC-6 tox 26.2 | IEC-6 cytotox cf 49.3
CS(=O)(=O)/C(C#N)=C\c1cnc(S(=O)(=O)c2ccccc2)s1	IEC-6 tox 35.6 (no result: Ba/F3 V617F tox, BaF3 tox, APP 5UTR inh) | IEC-6 cytotox cf inactive
CCn1c(C)c(C)c2cc(C(=O)N3CCc4ccccc4C3)ccc21	IEC-6 tox 46 (no result: Ba/F3 V617F tox, BaF3 tox, APP 5UTR inh) | IEC-6 cytotox cf 30
Cc1cccc(/C=N\NC(=O)c2ccc(Cl)cc2)c1O	IEC-6 tox 22.9 | IEC-6 cytotox cf 50.6
Cc1cc(C)cc(NS(=O)(=O)c2ccc3[nH]cc(C(=O)NCc4ccco4)c(=O)c3c2)c1	Ba/F3 V617F tox 64, BaF3 tox 66, IEC-6 tox 28 | IEC-6 cytotox cf 29
CC(Oc1ccc(Br)cc1)C(=O)Nc1nc(-c2ccccn2)cs1 (configuration not stated)	IEC-6 tox 49.7 (no result: Ba/F3 V617F tox, BaF3 tox, APP 5UTR inh) | IEC-6 cytotox cf 24.3
Cn1cccc1/C=C1\SC(=Nc2ccc(O)cc2)NC1=O	Ba/F3 V617F tox 89.0, BaF3 tox 86.7, IEC-6 tox 89.6 (no result: APP 5UTR inh) | IEC-6 cytotox cf 66.3
CCOc1ccccc1OCC(=O)N/N=C(\C)Cc1ccc(OC)cc1	aSyn 5UTR inh 87, Ba/F3 V617F tox 72, BaF3 tox 73, APP 5UTR inh 92, IEC-6 tox 70 | IEC-6 cytotox cf inactive
COC(=O)c1ccccc1NC1=C/C(=N\S(=O)(=O)c2ccc(C(=O)O)cc2)c2ccccc2C1=O	IEC-6 tox 28 (no result: Ba/F3 V617F tox, BaF3 tox, APP 5UTR inh) | IEC-6 cytotox cf inactive
Cc1ccc(-n2c(C)cc(C(=O)NS(=O)(=O)c3ccc(C)cc3)c2C)cc1	none
CC(=O)Nc1sc(NC(=O)c2ccc(Cl)cc2)nc1-c1cccs1	none
CCN(c1cccc(C)c1)S(=O)(=O)c1cc2c3c(c1)CCN3C(=O)CC2	none (no result: Ba/F3 V617F tox, BaF3 tox, APP 5UTR inh, IEC-6 tox, KLF5 inh)
COC(=O)c1ccc(NC(=O)C(=O)c2c[nH]c3ccccc23)cc1	none (no result: Ba/F3 V617F tox, BaF3 tox, APP 5UTR inh)
Clc1ccc(Cn2ncc3c(NCc4ccccc4)ncnc32)cc1	IEC-6 tox 28.2 | IEC-6 cytotox cf 27.2
Cc1ccc(N=Nc2ccc(O)cc2)c(Br)c1	none (no result: Ba/F3 V617F tox, BaF3 tox, APP 5UTR inh)
COc1ccc(C2CC(=O)N(C)c3ccccc3S2)cc1 (configuration not stated)	IEC-6 tox 24 | IEC-6 cytotox cf inactive
Fc1ccc(CN2CCCCCCC2)cc1	none
COc1ccccc1C(=O)NCCC(=O)NCC(C)(C)N1CCOCC1	none (no result: Ba/F3 V617F tox, BaF3 tox, APP 5UTR inh)
O=C(CC1CC2CCC1C2)Nc1nc(-c2ccccn2)cs1 (configuration not stated)	IEC-6 tox 29 | IEC-6 cytotox cf inactive
Cc1cc(NS(=O)(=O)c2ccc(NC(=S)NC(=O)c3ccccc3)cc2)no1	IEC-6 tox 63.1 | IEC-6 cytotox cf 22.9
O=C(NCc1ccccc1)C(c1cccnc1)N(C(=O)c1ccccn1)c1ccc(F)cc1 (configuration not stated)	none (no result: Ba/F3 V617F tox, BaF3 tox, APP 5UTR inh)
CCOC(=O)C1=NN(C(C)=O)C2(CC(=O)N(c3cccc(C)c3)C2=O)C1 (configuration not stated)	none
COc1ccccc1OCC(=O)N(Cc1nnc(-c2ccccc2Cl)o1)C1CC1	none (no result: Ba/F3 V617F tox, BaF3 tox, APP 5UTR inh, IEC-6 tox, KLF5 inh)
COc1cccc(/C=N/Nc2ccc(S(=O)(=O)O)cc2)c1O	none
CCOc1cc(C=O)ccc1OS(=O)(=O)c1ccc(NC(C)=O)cc1	none
N#C/C(=C/c1ccc(N2CCCCCC2)o1)c1ccc(F)cc1	none
C/C(=N\NC(=O)c1nnn(-c2nonc2N)c1CN(C)c1ccccc1)c1ccccc1O	IEC-6 tox 51 (no result: Ba/F3 V617F tox, BaF3 tox, APP 5UTR inh) | IEC-6 cytotox cf 50
CCCC[C@@H]1CNC(=O)C(=O)N1CC(C)(C)C	none (no result: Ba/F3 V617F tox, BaF3 tox, APP 5UTR inh, IEC-6 tox, KLF5 inh)
COc1ccc(NS(=O)(=O)c2cc(OC)ccc2NC(=O)c2cc(C)oc2C)cc1	Ba/F3 V617F tox 62, BaF3 tox 66, APP 5UTR inh 54, IEC-6 tox 45 | IEC-6 cytotox cf 30
CCOC(=O)Cn1c(S(=O)(=O)Cc2cccc(F)c2)nc(-c2ccccc2)c1-c1ccccc1	IEC-6 tox 23 | IEC-6 cytotox cf inactive
Cc1nc(NC(=O)c2ccco2)sc1C(=O)O	IEC-6 tox 35 (no result: Ba/F3 V617F tox, BaF3 tox, APP 5UTR inh) | IEC-6 cytotox cf 27
CCOC(=O)Cn1nc(C)c2ccccc2c1=O	none
COc1ccc2[nH]cc(CCNC(=O)CS(=O)(=O)Cc3ccccc3)c2c1	none (no result: Ba/F3 V617F tox, BaF3 tox, APP 5UTR inh)
Brc1ccc2[nH]c3c(c2c1)CCC3	none (no result: APP 5UTR inh)

Source: PubChem
